The structures appear in SMILES notation. Some results are limits rather than exact numbers.
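Further: kd values determined as follow-up on hits from a single-replicate KINOMEscan panel screen.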

For the first assay, the system named is TGFBR1.
Broadly, the Kd is the equilibrium constant for the complex coming apart. Read a low Kd as a tighter complex. `N#Cc1ccc(-c2cc(-c3c[nH]nc3-c3ccccn3)ccn2)cc1` [GW693028] returned a dissociation constant Kd of 150 nM.

For the compound `O=C(c1ccc(-c2cc(-c3c[nH]nc3-c3ccccn3)ccn2)cc1)N1CCOCC1` [GW812171], the Kd came out at 180 nM.

`c1ccc(-c2n[nH]cc2-c2ccnc3ccccc23)nc1` [GW271431] returned a Kd of 110 nM.

The next assay relates to T1, VPS34.
T1 construct: gene PIK3C3
In turn, `O=c1cc(N2CCOCC2)nc2n(Cc3cccc4ccccc34)ccn12` [GSK2333389] yielded a dissociation constant Kd of 60 nM.

As to `Cc1cccc(Cn2ccn3c(=O)cc(N4CCOCC4)nc23)c1` [GSK2297542], the dissociation constant Kd is 75 nM.

With `O=c1cc(N2CCOCC2)nc2n(Cc3cccc(F)c3)ccn12` [GSK2297430], binding was put at a Kd of 33 nM.

Regarding `NS(=O)(=O)c1cccc(-c2ccc3ncc(N4CCOCC4)nc3c2)c1` [GSK1535721], the Kd is above 10000 nM.

In turn, `O=c1cc(N2CCOCC2)nc2n(Cc3cccc(C(F)(F)F)c3)ccn12` [GSK2297543] returned a Kd of 130 nM.

`O=c1cc(N2CCOCC2)nc2n(Cc3cccc(Cl)c3Cl)c(C3CC3)nn12` [GSK2358994] gave a Kd of 0.39 nM.

On to `Cc1cn2c(=O)cc(N3CCOCC3)nc2n1Cc1cccc(Cl)c1Cl` [GSK2334006], for which the affinity, expressed as Kd, was 2.2 nM.

As for `N#Cc1c(N2CCOCC2)sc(-c2ccn[nH]2)c1-c1ccc(Cl)cc1`, binding was characterised by a dissociation constant (Kd) of 58 nM.

For the next assay, the system named is VRK2.
`COc1ccc(Nc2nccc(N3CCC(NC(=O)Nc4cccc(C(C)=O)c4)C3)n2)cc1` (centres unmarked) [GSK1379731] yielded a Kd above 10000 nM.

For the compound `CN(C(=O)c1ccc(-c2cc(-c3c[nH]nc3-c3ccccn3)ccn2)cc1)C1CCOCC1` [GW810083], the Kd was above 10000 nM.

Turning to `CC(C)(C)n1cnc2c(N)ncnc21` [SKF-97359], the dissociation constant Kd was above 10000 nM.

The values above are taken from PMC5540273 (PLoS ONE, 2017).
